Test results as given in PubChem BioAssay (NCATS).
Values joined by “and” are separate entries in the source; they are usually repeats but may differ in a detail not shown here. Equal values may be shown once. Inconclusive results are not listed. A structure can be active in one record and inactive in another. Active and inactive are the calls of the source. Unless noted, calls come from the whole dose curve; as a rule, active = well fitted curve in the direction sought with a large enough effect; inconclusive = small, poorly fitted or top-dose-only effect, or another doubt; inactive = no such curve, though single readings can be large; an effect the other way counts as inactive or inconclusive.

What was measured:
[1] = Primary qHTS for small molecule stabilizers of the endoplasmic reticulum resident proteome: Secreted ER Calcium Modulated Protein (SERCaMP) assay (AID 1508630)
How it was run: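 The SH-SY5Y reporter protocol was run at 3 concentrations up to 38.3 uM (primary) or 11 concentrations (follow-up): 16 h compound, 100 nM thapsigargin for 4 h, then extracellular luciferase luminescence.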

[2] = target: Cytochrome P450 2D6 (Homo sapiens) (UniProt P10635); assay: Cytochrome P450 family 2 subfamily D member 6 (CYP2D6) small molecule antagonists: luciferase biochemical (cell-free) qHTS assay (AID 1645840; active = well fitted curve in the direction sought with a large enough effect in the repeat runs; an effect the other way counts as inactive or inconclusive; note: nearly all actives have a fitted effect of over 55% in size; note: potency is the fitted concentration of half-maximal effect)
How it was run: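 P450-Glo CYP2D6 system: proluciferin substrate converted by enzyme to luciferin, read by luminescence proportional to activity. Enzyme-substrate mix with compound 10 min at room temperature, then NADPH regeneration 1 h before detection reagent.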

[3] = target: Cytochrome P450 2C9 (Homo sapiens) (UniProt P11712); assay: Cytochrome P450 family 2 subfamily C member 9 (CYP2C9) small molecule antagonists: luciferase biochemical (cell-free) qHTS assay (AID 1645842; active = well fitted curve in the direction sought with a large enough effect in the repeat runs; an effect the other way counts as inactive or inconclusive; note: nearly all actives have a fitted effect of over 55% in size; note: potency is the fitted concentration of half-maximal effect)
How it was run: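 P450-Glo CYP2C9 system: proluciferin substrate with enzyme in mix containing 0.4% BSA, 10 min at room temperature, then NADPH regeneration solution added and incubated 1 h at 37C. Detection reagent stopped reaction; luminescence read after 20 min as RLU.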

[4] = target: N-terminal Xaa-Pro-Lys N-methyltransferase 1 (Homo sapiens) (UniProt Q9BV86); assay: Confirmatory qHTS for Inhibitors of N-terminal methyltransferase 1 (NTMT1): MTaseGlo Assay (AID 1645874); note: potency is the fitted concentration of half-maximal effect; nearly all actives have a fitted effect of over 65% in size
How it was run: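 Room-temperature NTMT1 reaction, 30 min, with 100 uM SAM and 1 uM SPKRIA substrate; enzyme 125 nM. Read-out: MTase-Glo luminescence, normalized to no-enzyme and DMSO controls.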

[5] = Primary qHTS for inhibitors of nuclear receptor binding SET domain protein 2 (NSD2) in an isogenic RCH-ACV NSD2 p.E1099K mutant (9B) (AID 1645876); note: nearly all actives have a fitted effect of over 70% in size; note: potency is the fitted concentration of half-maximal effect
[6] = Primary qHTS for inhibitors of nuclear receptor binding SET domain protein 2 (NSD2) in an RCH-ACV wild type WT cells (2C) (AID 1645877); note: nearly all actives have a fitted effect of over 70% in size; note: potency is the fitted concentration of half-maximal effect

Sequence of Cytochrome P450 2D6 (Homo sapiens) (P10635 whole entry, looked up): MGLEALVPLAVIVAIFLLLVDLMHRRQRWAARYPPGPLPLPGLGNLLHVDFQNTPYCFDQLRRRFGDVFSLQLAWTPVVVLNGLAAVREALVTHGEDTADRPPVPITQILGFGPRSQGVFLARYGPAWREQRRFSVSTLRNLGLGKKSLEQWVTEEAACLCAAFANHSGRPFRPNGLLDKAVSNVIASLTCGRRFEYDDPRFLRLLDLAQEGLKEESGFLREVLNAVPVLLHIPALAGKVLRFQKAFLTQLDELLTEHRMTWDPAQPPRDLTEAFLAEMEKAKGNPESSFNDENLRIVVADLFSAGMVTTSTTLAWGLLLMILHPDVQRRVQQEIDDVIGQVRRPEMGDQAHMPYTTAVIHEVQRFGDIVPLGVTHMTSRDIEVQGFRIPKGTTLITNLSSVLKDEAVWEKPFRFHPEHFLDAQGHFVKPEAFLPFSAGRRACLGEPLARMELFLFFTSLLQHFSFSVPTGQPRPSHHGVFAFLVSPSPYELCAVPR
Sequence of Cytochrome P450 2C9 (Homo sapiens) (P11712 whole entry, looked up): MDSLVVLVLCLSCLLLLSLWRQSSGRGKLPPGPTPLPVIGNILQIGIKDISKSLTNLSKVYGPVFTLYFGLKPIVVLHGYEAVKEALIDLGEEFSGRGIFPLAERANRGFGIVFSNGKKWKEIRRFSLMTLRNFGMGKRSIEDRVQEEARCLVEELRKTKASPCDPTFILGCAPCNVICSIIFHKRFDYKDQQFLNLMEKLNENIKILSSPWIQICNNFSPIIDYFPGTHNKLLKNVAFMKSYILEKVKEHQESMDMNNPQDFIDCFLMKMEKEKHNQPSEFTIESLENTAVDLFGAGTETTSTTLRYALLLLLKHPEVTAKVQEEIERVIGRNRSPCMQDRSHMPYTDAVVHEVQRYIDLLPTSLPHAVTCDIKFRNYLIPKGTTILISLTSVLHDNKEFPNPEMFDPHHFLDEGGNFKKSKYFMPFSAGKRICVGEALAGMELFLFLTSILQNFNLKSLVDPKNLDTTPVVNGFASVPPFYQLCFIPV
Sequence of N-terminal Xaa-Pro-Lys N-methyltransferase 1 (Homo sapiens) (Q9BV86 whole entry, looked up): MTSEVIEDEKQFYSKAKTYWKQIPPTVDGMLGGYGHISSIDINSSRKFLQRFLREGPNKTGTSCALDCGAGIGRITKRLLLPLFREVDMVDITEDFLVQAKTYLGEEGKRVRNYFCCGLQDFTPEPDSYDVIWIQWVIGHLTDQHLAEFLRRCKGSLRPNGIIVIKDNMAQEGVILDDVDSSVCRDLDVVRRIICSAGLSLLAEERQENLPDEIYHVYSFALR

Structure (SMILES): O=C(c1ccc(F)c(F)c1Nc1ccc(I)cc1F)N1CC(O)([C@H]2CCCCN2)C1
- Potency [1]: inactive
- Potency [2]: 3.01 µM (active)
- Potency [3]: inactive

Structure (SMILES): C[C@H](CCC(=O)O)[C@H]1CC[C@H]2[C@H]3[C@@H](CC[C@]12C)[C@@]1(C)CC[C@@H](O)C[C@H]1C[C@@H]3O
- Potency [1]: inactive

Structure (SMILES): c1ccc(-c2oc3ncnc(NC[C@@H]4CCCO4)c3c2-c2ccccc2)cc1
- Potency [1]: inactive
- Potency [2]: 10.7 µM (active)
- Potency [3]: 7.56 µM (active)
- Potency [4]: 8.91 µM (active)
- Potency [5]: inactive
- Potency [6]: inactive and 18.3 µM (active)

Structure (SMILES): COc1ccc2cc1Oc1ccc(cc1)C[C@H]1c3cc(c(OC)cc3CCN1C)Oc1c(OC)c(OC)cc3c1[C@H](C2)N(C)CC3
- Potency [1]: inactive

Structure (SMILES): O=C(Nc1cccc(C(F)(F)F)c1)Nc1cc(S(=O)(=O)NC2CC2)ccc1-c1ccsc1
- Potency [1]: inactive
- Potency [2]: 5.35 µM (active)
- Potency [3]: 3.38 µM (active)
- Potency [5]: 23.5 µM (active)
- Potency [6]: 23 µM (active)

Structure (SMILES): Clc1ccc(C2(c3ccc(-c4cn[nH]c4)cc3)CCNCC2)cc1
- Potency [1]: inactive
- Potency [2]: 3.38 µM (active)
- Potency [5]: 3.65 µM (active) and 3.72 µM (active)
- Potency [6]: 1.83 µM (active) and 2.35 µM (active)

Structure (SMILES): CC(C)(O)CC(=O)NCCn1ccc2ncnc(Nc3ccc(Oc4cccc(C(F)(F)F)c4)c(Cl)c3)c21
- Potency [1]: inactive
- Potency [2]: 12 µM (active)
- Potency [5]: 20.5 µM (active) and 11.8 µM (active)
- Potency [6]: 20.5 µM (active) and 13.2 µM (active)

Structure (SMILES): Cc1cc(C(C)Nc2ccccc2)c2nc(N3CCOCC3)cc(=O)n2c1 (centres undefined)
- Potency [1]: inactive
- Potency [2]: inactive
- Potency [3]: 1.07 µM (active)
- Potency [5]: 2.3 µM (active) and 2.63 µM (active)
- Potency [6]: 2.3 µM (active) and 2.63 µM (active)

Structure (SMILES): C[C@@]1(c2cc(-c3cncnc3)c(F)cc2F)CCSC(N)=N1
- Potency [1]: inactive
- Potency [2]: 6.74 µM (active)
- Potency [3]: 16.9 µM (active)
- Potency [5]: inactive
- Potency [6]: inactive

Structure (SMILES): Cc1ccccc1C(=O)c1ccc(Nc2ccc(Br)cc2N)cc1Cl
- Potency [1]: inactive
- Potency [2]: 15.1 µM (active)
- Potency [5]: 16.6 µM (active) and 5.78 µM (active)
- Potency [6]: 10.5 µM (active) and 9.2 µM (active)

Structure (SMILES): CCc1cc(-c2n[nH]c(C)c2-c2ccc3c(c2)OCCO3)c(O)cc1O
- Potency [1]: inactive
- Potency [2]: 4.25 µM (active)
- Potency [3]: 0.756 µM (active)
- Potency [5]: 8.33 µM (active)
- Potency [6]: 7.42 µM (active)

Structure (SMILES): CC(C)(C)c1nc(-c2cccc(NS(=O)(=O)c3c(F)cccc3F)c2F)c(-c2ccnc(N)n2)s1
- Potency [1]: inactive
- Potency [2]: inactive
- Potency [3]: 6.74 µM (active)
- Potency [5]: 5.9 µM (active)
- Potency [6]: 4.68 µM (active)

Structure (SMILES): CCN1C[C@H](C)n2c(c(O)c3c(=O)n(Cc4ccc(F)c(Cl)c4)nc(C(=O)NC)c32)C1=O
- Potency [1]: inactive
- Potency [2]: inactive
- Potency [3]: 8.49 µM (active)
- Potency [5]: inactive
- Potency [6]: inactive

Structure (SMILES): NS(=O)(=O)c1ccc(Nc2nc(OCC3CCCCC3)c3[nH]cnc3n2)cc1
- Potency [1]: inactive
- Potency [2]: 19 µM (active)
- Potency [5]: 13.2 µM (active)
- Potency [6]: 13.2 µM (active)

Structure (SMILES): Cc1ccccc1C(C(=O)NC1CCCCC1)N(C(=O)CNc1ccc(C#N)cc1)c1cccc(F)c1 (centres undefined)
- Potency [1]: inactive
- Potency [2]: inactive
- Potency [5]: inactive
- Potency [6]: inactive

Structure (SMILES): Cc1cccc2c1CC[C@H](CN1CCC(c3c(Cl)cccc3Cl)CC1)C[C@@H]2O
- Potency [1]: inactive
- Potency [2]: 2.13 µM (active)
- Potency [3]: 9.52 µM (active)
- Potency [5]: 10.3 µM (active)
- Potency [6]: 7.28 µM (active)

Structure (SMILES): CC[C@H](CC#N)OC(=O)N[C@@H](C)c1cccc(NC(=O)Nc2ccc(-c3cnco3)c(OC)c2)c1
- Potency [1]: inactive
- Potency [2]: 0.338 µM (active)
- Potency [3]: 0.0756 µM (active)
- Potency [5]: 129 nM (active) and 166 nM (active)
- Potency [6]: 0.23 µM (active)

Structure (SMILES): Cn1cnc(-c2cc3nccc(Oc4ccc(NC(=S)NC(=O)Cc5ccccc5)cc4F)c3s2)c1
- Potency [1]: inactive
- Potency [2]: inactive
- Potency [5]: 5.15 µM (active) and 2.95 µM (active)
- Potency [6]: 5.78 µM (active) and 3.32 µM (active)

Structure (SMILES): CN(C)c1nc(Cc2ccc(NC(=O)c3ccc(C(F)(F)F)cc3)cc2)nc(N(C)C)c1CC(=O)O
- Potency [1]: inactive
- Potency [2]: inactive
- Potency [5]: inactive
- Potency [6]: inactive

Structure (SMILES): CNC(=O)[C@H](Cc1ccccc1)NC(=O)[C@H](CC(C)C)[C@H](CSc1cccs1)C(=O)NO
- Potency [1]: inactive
- Potency [2]: inactive
- Potency [3]: inactive
- Potency [5]: inactive
- Potency [6]: inactive

Structure (SMILES): Cc1nn(Cc2ccccc2Cl)c(C)c1CN(C)CC(O)COc1ccc(Cl)cc1 (centres undefined)
- Potency [1]: inactive
- Potency [2]: 0.536 µM (active)
- Potency [3]: inactive
- Potency [5]: 18.6 µM (active)
- Potency [6]: 14.8 µM (active)
